target: ZNF721 full-length (Homo sapiens, UniProt Q8TF20-2 1-923); experiment: HT-SELEX; 20 mM HEPES pH 7, 140 mM KCl, 5 mM NaCl, 1 mM K2HPO4, 2 mM MgSO4, 100 uM EGTA, ZnSO4, 0.1% Tween20; room temperature, 1 h; high values mean tight binding; details: protein: ivt; tags: eGFP (N-terminal); dsDNA, one strand shown
Procedure, shortened: (§1)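 Full-length or DNA-binding-domain forms of a tagged transcription factor were produced in HEK293 lysate or cell-free extract and immobilised on beads. Incubation with a randomized 40-base DNA library ran for 1 h at room temperature in HEPES/KCl low-stringency buffer with Tween20, after which bound DNA was washed, heat-eluted, PCR-amplified over successive cycles and Illumina-sequenced. Binding strength is given as the relative k-mer count in selected reads, higher for tighter binding.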

Sequence of ZNF721 full-length (Q8TF20 other isoform, or with tags, fused parts or gaps): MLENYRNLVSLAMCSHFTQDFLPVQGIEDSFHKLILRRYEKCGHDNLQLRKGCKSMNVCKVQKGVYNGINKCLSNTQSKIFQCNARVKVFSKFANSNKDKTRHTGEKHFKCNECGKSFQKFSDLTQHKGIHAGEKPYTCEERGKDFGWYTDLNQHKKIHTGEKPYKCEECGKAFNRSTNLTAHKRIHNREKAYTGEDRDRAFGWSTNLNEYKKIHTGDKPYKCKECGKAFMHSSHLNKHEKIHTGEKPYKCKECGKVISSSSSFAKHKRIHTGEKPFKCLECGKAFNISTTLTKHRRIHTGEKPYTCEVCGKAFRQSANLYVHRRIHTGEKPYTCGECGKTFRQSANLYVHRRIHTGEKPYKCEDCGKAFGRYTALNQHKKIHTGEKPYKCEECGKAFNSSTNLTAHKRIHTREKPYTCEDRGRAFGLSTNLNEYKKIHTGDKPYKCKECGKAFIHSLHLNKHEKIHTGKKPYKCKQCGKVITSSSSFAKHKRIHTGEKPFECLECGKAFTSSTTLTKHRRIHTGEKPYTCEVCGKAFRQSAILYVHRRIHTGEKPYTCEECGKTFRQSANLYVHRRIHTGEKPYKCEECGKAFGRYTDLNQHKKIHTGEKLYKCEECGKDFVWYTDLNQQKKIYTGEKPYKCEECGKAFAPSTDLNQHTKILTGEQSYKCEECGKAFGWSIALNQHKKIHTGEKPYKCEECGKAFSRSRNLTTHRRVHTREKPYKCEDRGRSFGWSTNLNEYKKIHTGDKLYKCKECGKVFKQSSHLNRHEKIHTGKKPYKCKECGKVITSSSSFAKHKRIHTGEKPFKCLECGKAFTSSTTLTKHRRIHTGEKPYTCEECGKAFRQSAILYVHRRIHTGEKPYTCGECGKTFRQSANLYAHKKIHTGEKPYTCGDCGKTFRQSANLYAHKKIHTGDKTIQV

Row | Sequence | binding signal [relative 10-mer count]
1 | CCCCCACTCC | 0.14
2 | CCGCCCACCC | 0.268
3 | AAGTGTATCC | 0.292
4 | AGGGGTGGTG | 0.139
5 | CCACCCACCG | 0.143
6 | AAAAGCTGCC | 0.103
7 | CCACGCCCAC | 0.102
8 | AGGGAGGGGG | 0.15
9 | CGAAAAAAAA | 0.137
10 | CCCCACGCCC | 0.235
11 | GAAAAAAAAA | 0.142
12 | CCACCCTACC | 0.115
13 | CGCCCACCAC | 0.138
14 | CGCTTTTTTC | 0.258
15 | AAAGCAGCAC | 0.125
16 | CCCCGCCCTC | 0.146
17 | CCCACCCGAC | 0.114
18 | GCCCCCACCC | 0.19
19 | CCCTCCCGCC | 0.161
20 | AGGGGGGTGG | 0.157

Row | Sequence | binding signal [relative 10-mer count]
21 | AGGGGTGGGG | 0.2
22 | ACAAAAAAAA | 0.179
23 | TCCCCCCCCA | 0.116
24 | CCACCTCCCC | 0.278
25 | CGCCCTCCCC | 0.172
26 | CCCAACCACC | 0.17
27 | GCCCGCCCCC | 0.106
28 | CTTTTTTTTA | 0.14
29 | AAAGCAGGGT | 0.272
30 | CCCCTCCCAC | 0.218
31 | CCCCACCCAC | 0.337
32 | CCCCCGACCC | 0.181
33 | CCCGCCCCCG | 0.13
34 | ACCCCAACCC | 0.128
35 | CCACCACCCG | 0.131
36 | AAAGCATACC | 0.143
37 | GCACCCCACC | 0.104
38 | AGCATACCCT | 0.346
39 | ACCCCCCACC | 0.257
40 | GCCACCCCCC | 0.138

target: ZNF721 DBD1 (Homo sapiens, UniProt Q8TF20-2 29-461); experiment: as above; details: protein: ivt; tags: eGFP (N-terminal); dsDNA, one strand shown
Sequence (Q8TF20 17-449): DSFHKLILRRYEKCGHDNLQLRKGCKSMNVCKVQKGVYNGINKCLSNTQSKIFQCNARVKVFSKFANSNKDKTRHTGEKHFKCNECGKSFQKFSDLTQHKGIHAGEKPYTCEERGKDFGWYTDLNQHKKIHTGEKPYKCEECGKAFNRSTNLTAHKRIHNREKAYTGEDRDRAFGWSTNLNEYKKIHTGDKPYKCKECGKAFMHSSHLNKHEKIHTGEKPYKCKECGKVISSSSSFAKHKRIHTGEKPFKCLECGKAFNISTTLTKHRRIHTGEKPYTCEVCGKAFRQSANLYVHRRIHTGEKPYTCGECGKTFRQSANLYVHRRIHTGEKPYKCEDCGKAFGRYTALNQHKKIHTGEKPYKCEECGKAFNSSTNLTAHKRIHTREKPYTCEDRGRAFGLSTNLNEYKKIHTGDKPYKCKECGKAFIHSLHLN
Procedure, shortened: as §1

Row | Sequence | binding signal [relative 10-mer count]
41 | CCCCCACTCC | 0.00665
42 | CCGCCCACCC | 0.0089
43 | AAGTGTATCC | 0.241
44 | AGGGGTGGTG | 0.00532
45 | CCACCCACCG | 0.00615
46 | AAAAGCTGCC | 0.0372
47 | CCACGCCCAC | 0.00514
48 | AGGGAGGGGG | 0.00628
49 | CGAAAAAAAA | 0.0159
50 | CCCCACGCCC | 0.00853
51 | GAAAAAAAAA | 0.0136
52 | CCACCCTACC | 0.00688
53 | CGCCCACCAC | 0.00569
54 | CGCTTTTTTC | 0.0622
55 | AAAGCAGCAC | 0.00583
56 | CCCCGCCCTC | 0.00601
57 | CCCACCCGAC | 0.00449
58 | GCCCCCACCC | 0.0083
59 | CCCTCCCGCC | 0.00716
60 | AGGGGGGTGG | 0.00835

Row | Sequence | binding signal [relative 10-mer count]
61 | AGGGGTGGGG | 0.00968
62 | ACAAAAAAAA | 0.0167
63 | TCCCCCCCCA | 0.005
64 | CCACCTCCCC | 0.0134
65 | CGCCCTCCCC | 0.0066
66 | CCCAACCACC | 0.00752
67 | GCCCGCCCCC | 0.00413
68 | CTTTTTTTTA | 0.0207
69 | AAAGCAGGGT | 0.00115
70 | CCCCTCCCAC | 0.0104
71 | CCCCACCCAC | 0.0124
72 | CCCCCGACCC | 0.00587
73 | CCCGCCCCCG | 0.00482
74 | ACCCCAACCC | 0.00463
75 | CCACCACCCG | 0.00564
76 | AAAGCATACC | 0.0247
77 | GCACCCCACC | 0.00284
78 | AGCATACCCT | 0.0443
79 | ACCCCCCACC | 0.0107
80 | GCCACCCCCC | 0.00546
